Common to all, as to assay: NCI-60 one-dose screen, 48 h (100 = growth as untreated, 0 = no growth, -100 = all killed)
In assay [1] the test system is NCI-H23 lung. Conditions: 10 µM unless noted.
Assay [2] concerns NCI-H322M lung. Conditions: 10 µM unless noted.
Assay [3] relates to HOP-62 NSCLC. Conditions: 10 µM unless noted.
The test system of assay [4] is NCI-H460 lung. Conditions: 10 µM unless noted.
Assay [5] concerns HOP-92 NSCLC. Conditions: 10 µM.
The test system of assay [6] is NCI-H522 lung. Conditions: 10 µM unless noted.
In assay [7] the test system is A549/ATCC NSCLC. Conditions: 10 µM unless noted.
Assay [8] deals with 786-0 renal. Conditions: 10 µM unless noted.
Assay [9] relates to COLO 205 colon. Conditions: 10 µM unless noted.
Assay [10] concerns DU-145 prostate. Conditions: 10 µM unless noted.
In assay [11] the test system is K-562 leukemia. Conditions: 10 µM unless noted.
Assay [12] deals with MALME-3M melanoma. Conditions: 10 µM unless noted.
Assay [13] relates to MDA-MB-231 breast. Conditions: 10 µM unless noted.
Assay [14] concerns SF-268 CNS. Conditions: 10 µM unless noted.
The subject of assay [15] is SF-295 CNS. Conditions: 10 µM unless noted.
The test system of assay [16] is SF-539 CNS. Conditions: 10 µM unless noted.
Assay [17] relates to UACC-257 melanoma. Conditions: 10 µM unless noted.
Assay [18] has as its system NCI-H226 lung. Conditions: 10 µM unless noted.
Assay [19] has as its system RXF 393 renal. Conditions: 10 µM unless noted.
Assay [20] has as its system M14 melanoma. Conditions: 10 µM unless noted.

The panel holds about 83,000 compounds, 20% with a hit somewhere; the sample as a whole holds those more often.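 Note: values are percent growth. 100 is the growth of untreated cells, values between 100 and 0 indicate rising inhibition; between -100 and 0 indicates cell death.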 Values without a mark were called inactive. The source made the active and inactive calls. Rule for the calls: active = growth percent below 10; inactive = the rest.

As to `CC1(C)CC[C@]23CC[C@]4(C)[C@H](CC[C@@H]5[C@@]6(C)CCCN(CO)C(C)(C)[C@@H]6CC[C@]54C)[C@H]2[C@H]1OC3`, the growth is 86.4% in assay [1]; 71.9% in assay [2]; 98.9% in assay [3]; 1.75% (active) in assay [4]; 77.5% in [5]; 94.9% in assay [6]. Further, the growth in assay [7] was 76.8%; in [8], 83.8%; in assay [9] it was 0.57% (active); in assay [10], 50.7%; in [11], 2.86% (active); in [12] it was 101%. The growth is 65.9% in assay [13]; 97.5% in assay [14]; 112% in assay [15]; 84.6% in assay [16]; 110% in assay [17].

On to `CN(C)C(=O)c1cc(-c2ccc3ncnc(NCc4ccccc4)c3c2)cnc1N`, for which the growth in assay [1] is 91.6%; in assay [18] it was 91.8%; in [2], 87%; in assay [3] it was 63.2%; in assay [4] it was 104%; in assay [7] it was 72.9%. Further, the growth was 67.7% in [8]; 116% in assay [9]; 55.6% in [10]; 95.9% in [11]; 101% in [12]; 70% in [13]. For the same compound, the growth is -4.14% (active) in assay [19]; 65.7% in [14]; 91.7% in assay [15]; 90.4% in assay [16]; 94.4% in assay [17]; 109% in [20].

Turning to `CC(=O)c1cc(C(=O)N2c3ccccc3Sc3ccccc32)n2ccc3ccccc3c12`, the growth is 62.8% in assay [1]; 61.8% in assay [2]; 42.4% in [3]; 30% in assay [4]; -38% (active) in assay [6]; 50.3% in assay [7]. For the same compound, the growth was 38.4% in assay [8]; 36.3% in [9]; 53% in assay [10]; 20.1% in assay [11]; 49.6% in assay [12]; 76.7% in assay [13]. The growth in assay [19] was 31.7%; in assay [14], 54.1%; in assay [15] it was 18.8%; in assay [16], 29.5%; in [17], 57.4%; in [20] it was 33.1%.

In the case of `CN1CCN(Cc2ccc(NC(=O)c3cncc(C#Cc4cnc5ccc(OCC6(C)COC6)nn45)c3)cc2C(F)(F)F)CC1`, the growth in [1] was -76.2% (active); in assay [2], -81.2% (active); in [3], -69.4% (active); in assay [4] it was -77.5% (active); in [5], -70.6% (active); in assay [6], -28.3% (active). Also, the growth in assay [7] was -43.8% (active); in assay [8], -55.4% (active); in [9] it was -58.5% (active); in assay [10], -85.3% (active); in assay [11] it was 4.99% (active); in [12], -79.8% (active). Also, the growth was -74.1% (active) in assay [13]; -62.2% (active) in [14]; -97.1% (active) in [15]; -88.6% (active) in [16]; -70.6% (active) in [17].

On to `CCN(CC)c1ccc(NC2=C(Cl)C(=O)c3nc(C)ccc3C2=O)cc1`, for which the growth in assay [1] was -10.3% (active); in assay [2], 109%; in [3], 130%; in [4], 100%; in assay [6], -44.3% (active); in assay [7], 100%. Besides, the growth in assay [8] was 60.6%; in [9], 101%; in [10] it was 87.9%; in assay [11], 0.916% (active); in assay [12], -11.1% (active); in assay [13], -46.5% (active). The growth in assay [19] was -95.1% (active); in [14], 90.8%; in assay [15], 105%; in assay [16], 102%; in assay [17], -57.7% (active); in assay [20] it was 40.4%.

Consider `COc1cc(-c2nc3sccn3c2-c2ccnc(S(C)(=O)=O)n2)ccc1F`, for which the growth is 92.4% in [1]; 89.3% in assay [2]; 108% in assay [3]; 100% in [4]; 93.4% in assay [6]; 94.2% in assay [7]. The growth in assay [8] was 102%; in assay [9], 114%; in assay [10], 102%; in assay [11] it was 89.6%; in assay [12] it was 4.8% (active); in assay [13], 87%. Also, the growth is 84.5% in assay [19]; 100% in assay [14]; 98.6% in assay [15]; 91.5% in assay [16]; 96.1% in [17].

Turning to `Nc1nc(-c2cccc([N+](=O)[O-])c2)c(N=Nc2ccc([N+](=O)[O-])cc2Cl)s1`, the growth in assay [1] was 0.802% (active); in assay [2], 13.8%; in [3], 21.9%; in assay [4], 1.77% (active); in [6] it was -3.73% (active); in assay [7], 15.2%. For the same compound, the growth in [8] was 3.66% (active); in assay [9] it was -61.6% (active); in assay [10], 19.6%; in assay [11] it was 10.7%; in assay [12], -3.18% (active); in assay [13], 12.2%. Moreover, the growth in assay [19] was -31.1% (active); in [14] it was 20.5%; in assay [15] it was -18.4% (active); in [16], 16.9%; in [17] it was -8.89% (active); in assay [20], 4.9% (active).

As for `O=C(NNc1nc2cc(F)c(F)cc2n2c(CN3CC4CNCC4C3)ccc12)c1cnccn1` (stereo not given), the growth in [1] was 26.7%; in assay [2], 26.7%; in [3] it was 10.8%; in assay [4] it was 1.73% (active); in assay [5], 37.4%; in assay [6], 11.2%. For the same compound, the growth in [7] was 16.9%; in [8], 16.5%; in assay [9], 11.4%; in assay [10], 22.1%; in assay [11] it was 14.1%; in [12] it was 7.02% (active). Moreover, the growth was 39.6% in assay [13]; 15.8% in assay [14]; 5.87% (active) in assay [15]; 8.64% (active) in [16]; 7.77% (active) in assay [17].

For the origin of these results see PubChem BioAssay (NCI).
